Test results: ChEMBL document CHEMBL3433997, “St. Jude Leishmania screening dataset” (2016)

These molecules were tested against Glucose transporter (Leishmania mexicana) (UniProt O61059) (assay: ST_JUDE_LEISH: Cytotoxicity at 2uM final concentration against transgenic Leishmania Mexicana promastigotes LmGT2 that are glucose transport deficient and complemented with the L. Mexicana glucose transporter 2. Activity is measured by DNA content using SYBR green in vitro).
Format: functional
COc1cc(NC(=O)N2CCc3ccc(OCCC4CCCN4C)cc32)cc(C(F)(F)F)c1 (stereo not given) gave an inhibition of -0.48%.
For N=C(N)Nc1nc(-c2ccc(NC(=O)Nc3cccc(-c4csc(NC(=N)N)n4)c3)cc2)cs1, the inhibition was -0.17%.
With O=C(NCCN1CCCCC1)c1cc2cc(-c3ccccc3)ccc2n1S(=O)(=O)c1ccccc1 the inhibition was 55.4%.
Work on CCOC(=O)c1ccc(NC(=O)Nc2ccc(-c3cccc(-c4nc5cccc(C)c5[nH]4)c3)cc2)cc1 yielded an inhibition of -0.76%.
For Cc1ccc(NC(=O)c2cccc(CN3CCCN(Cc4cccc(O)c4)CC3)c2)cc1F, the inhibition was 1.34%.
O=c1cc(NCCCNC2CCc3ccc(Cl)cc32)[nH]c2ccccc12 (stereo not given) showed an inhibition of 1.83%.
Work on CC(Oc1ccc(NC(=O)c2cccs2)cc1)C(=O)c1ccc(Cl)cc1 (stereo not given) yielded an inhibition of 7.25%.
O=[N+]([O-])c1ccc(Nc2nc(N/N=C/c3cccc(O)c3)nc(N3CCCC3)n2)cc1 was tested, and the inhibition was 1.31%.
Work on COC(=O)c1ccc(NC(=O)c2ccc(CCN3CCC(c4nc(COCC(F)(F)F)c(-c5ccc(F)cc5)o4)CC3)cc2)cc1 yielded an inhibition of 2.38%.
Work on Cc1cccc2nc(-c3ccc(-c4cccc(CNCc5cccc(N)c5)c4)cc3)[nH]c12 yielded an inhibition of -1.02%.
CN(C)c1ccc(C=C2SC(=O)N=C2Nc2ccccc2)cc1 showed an inhibition of 0.57%.
With Cc1ccc2nc(C)cc(N/N=C/c3ccc([N+](=O)[O-])o3)c2c1 the inhibition was 9.98%.
O=C(N[C@@H](Cc1ccccc1)[C@H](O)CNC1CCCc2ccccc21)c1cc(C2CCCC2)cc(N2CCCC2=O)c1 (stereo not given in full) gave an inhibition of -0.94%.
In the case of COc1ccc(CN2CCN(CC(=O)Nc3cc(Cl)ccc3-n3cncn3)CC2)cc1F, the inhibition is reported as -0.67%.
Work on Clc1cc(Cl)cc(Nc2ccnc(Nc3cc(Cl)cc(Cl)c3)n2)c1 yielded an inhibition of 2.57%.
With CN(C)c1ccc2c(c1)Sc1cc(N(C)C)ccc1N2C(=O)c1cccc(C(=O)O)c1 the inhibition was 7.43%.
With Clc1ccc(OCc2ccccc2)c(Cc2ccc(-c3nc4cnccc4[nH]3)o2)c1 the inhibition was 0.25%.
CSc1ccc(CN2CCC(NC(=O)c3ccc(-c4cccc(Cl)c4)s3)CC2)cc1 gave an inhibition of 2.36%.
CS(=O)(=O)c1ccc2c(c1)CCN(CCC1CCC(NC(=O)c3cc4cccc(Br)c4[nH]3)CC1)CC2 (stereo not given) gave an inhibition of 1.11%.
Molecule O=C(Nc1cc(F)cc(F)c1)N1CCOC(CCN2CCC3(CCc4ccccc43)CC2)(c2ccc(Cl)c(Cl)c2)C1 (stereo not given) has an inhibition of 1.78%.
Work on O=C(NCCCCN1CCC(C(c2ccccc2)c2ccccc2)CC1)c1ccc(NC(=O)c2ccc(Cl)cc2)cc1 yielded an inhibition of -1.74%.
With NC1CCN(Cc2cccc(-c3csc(-c4nc5ccccc5[nH]4)c3)c2)C1 (stereo not given) the inhibition was 4.6%.
Molecule CCCCNCc1ccc(-c2nc(CN(CCCn3ccnc3)C(=O)C3COc4ccccc4O3)cs2)cc1 (stereo not given) has an inhibition of -0.46%.
COc1cc(Cc2cnc(N)nc2N)cc(OCCn2ccccc2=O)c1OC was tested, and the inhibition was 1.46%.
CCOC(=O)c1nc(-c2ccc(-c3ccccc3)cc2)[nH]c1N gave an inhibition of 2.52%.
Nc1ccc(-c2nc3cc(Oc4ccc5[nH]c(-c6ccc(N)cc6)nc5c4)ccc3[nH]2)cc1 showed an inhibition of -0.55%.
In the case of Cc1[nH]cnc1-c1cccc(NC(=O)c2cc3ccccc3s2)c1, the inhibition is reported as -0.35%.
Molecule COc1ccc2ncc(C#N)c(CCN3C4CCC3CC(NCc3ccc5c(n3)NC(=O)CS5)C4)c2c1 (stereo not given) has an inhibition of 1.45%.
CN(C)CCNC(=O)c1ccc(-c2cnc3ccc(NCc4ccc(Cl)c(Cl)c4)nn23)cc1 was tested, and the inhibition was 11.1%.
CN(CCCNCc1ccc2ccccc2c1)CCCNCc1ccc2ccccc2c1 showed an inhibition of 3.29%.
Molecule CS(=O)(=O)c1cccc(-c2cnc(N)c3cc(-c4cccc(F)c4)ccc23)c1 has an inhibition of 0.94%.
With CC(C)(C)c1ccc(NC(=O)N[C@@H]2CCN(c3ccnc4ccccc34)C2)cc1 the inhibition was 0.79%.
CN(C)c1ccc(OCCCCCCOc2ccccc2)cc1 gave an inhibition of 1.98%.
In the case of CN1CCC(NCc2ccc(-c3ccc(Cl)cc3)cc2)CC1, the inhibition is reported as 4.44%.
Work on c1ccn2c(Sc3ncnc4sccc34)ncc2c1 yielded an inhibition of -1.33%.
COc1cc2c(c(Cl)c1OC)CCN(Cc1ccccc1)CC2c1ccc(NC(=O)C(F)(F)F)cc1 (stereo not given) showed an inhibition of 2.44%.
COc1cc(C(C)C)ccc1C1CCN(CCCCNC(=O)c2ccc(NC(=O)c3ccc(Cl)cc3)cc2)CC1 was tested, and the inhibition was 3.65%.
Cc1ccc(C)c(Cn2ccc3nc(N)nc(N)c32)c1 gave an inhibition of -0.67%.
Work on Fc1cccc(COc2ccc(Nc3ncnc4sc(C#C[C@H]5CCCN5)cc34)cc2F)c1 yielded an inhibition of 0.52%.
In the case of COc1cc(C(=O)Nc2nc3ccccc3[nH]2)ccc1OCC(=O)Nc1cccc(C(F)(F)F)c1, the inhibition is reported as 1.11%.
